Measured values as given in PubChem BioAssay AID1851 (National Center for Advancing Translational Sciences (NCATS), 2009).
Among all 16,000 compounds or so, about 5,700 (36%) were called active. Another 24% or so got no clear call; they are omitted. The list shows a part of the results. Unmarked numbers belong to inactive results. Calls follow the shape of the dose curve; as a rule, active = well fitted curve in the direction sought with a large enough effect; inconclusive = small, poorly fitted or top-dose-only effect, or effect the other way; inactive = no such curve, though single readings can be large or run the other way.

Target: Cytochrome P450 1A2 (Homo sapiens) (UniProt P05177)
Experiment: Cytochrome panel assay with activity outcomes
Settings: recombinant CYP, pro-luciferin dealkylation, luminescence, p450-cyp1a2; series mostly up to 57.1 µM; activity, negative = inhibition: at the top concentration
% is scaled to controls: 0 for no effect and ±100 for the full control effect.

Sequence of Cytochrome P450 1A2 (Homo sapiens) (P05177 whole entry, looked up): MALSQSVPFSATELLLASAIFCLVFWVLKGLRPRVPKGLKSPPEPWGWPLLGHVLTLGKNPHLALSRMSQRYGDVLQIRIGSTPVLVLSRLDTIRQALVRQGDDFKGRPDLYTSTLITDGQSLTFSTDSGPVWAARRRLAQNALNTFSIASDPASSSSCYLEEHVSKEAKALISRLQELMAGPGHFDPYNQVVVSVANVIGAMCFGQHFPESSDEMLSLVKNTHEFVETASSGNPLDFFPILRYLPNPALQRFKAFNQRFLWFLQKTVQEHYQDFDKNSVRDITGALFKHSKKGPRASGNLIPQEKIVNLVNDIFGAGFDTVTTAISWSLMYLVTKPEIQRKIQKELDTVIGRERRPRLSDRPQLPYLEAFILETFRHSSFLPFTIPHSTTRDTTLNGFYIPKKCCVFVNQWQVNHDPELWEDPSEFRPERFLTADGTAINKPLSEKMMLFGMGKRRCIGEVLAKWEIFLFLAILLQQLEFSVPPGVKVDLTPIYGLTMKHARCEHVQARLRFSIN

| SMILES | AC50 | activity, negative = inhibition |
| --- | --- | --- |
| Cc1cccc(NC(=S)NC(=O)c2cccs2)n1 | 0.794 µM (active) |  |
| Cc1ccc2c(c1)N(CC(=O)NC1CCC(C)CC1)C(=O)CO2 (configuration not stated) |  | -8.38% |
| CCn1c2ccccc2c2cc(NC(=O)CSc3nnc(-c4ccc(OC)c(OC)c4)n3N)ccc21 | 7.08 µM (active) |  |
| CC(C)=NO[C@@H](C)c1cn([C@@H]2COC[C@@H]2O)nn1 |  | -6.31% [at 11.4 µM] |
| Cn1c2c(c(=O)n(C)c1=O)[C@@H]1c3c(ccc4ccccc34)OC[C@@H]1CO2 |  | -2.25% |
| COC(=O)Cn1c(=N)n(CCN2CCCCC2)c2ccccc21 |  | -12% |
| O=C(Cn1ccc(=O)[nH]c1=O)Nc1ccc(C(=O)O)c(O)c1 |  | -16.5% [at 2.29 µM] |
| CC(=O)OC1CCC(OC(C)=O)c2c1n([O-])c(C)c(C)[n+]2=O (configuration not stated) |  | -11.4% |
| C[C@H](CCC(=O)NCC(=O)O)[C@H]1CC[C@H]2[C@H]3[C@@H](C[C@@H](O)[C@]12C)[C@]1(C)CC[C@H](O)C[C@@H]1C[C@@H]3O |  | -2.83% [at 25.6 µM] |
| O=C(C1CCN(S(=O)(=O)N2CCOCC2)CC1)N1CCN(c2ccccc2)CC1 |  | -17.5% |
| C[C@@H]1CN(CCCn2c3ccccc3c3ccccc32)C[C@H](C)N1 | 0.794 µM (active) |  |
| CCOC(=O)c1ccccc1Oc1c(F)c(F)nc(NCCO)c1F | 8.91 µM (active) |  |
| CCC(C)Nc1nc(OCC(F)(F)F)nc(OCC(F)(F)F)n1 (configuration not stated) | 10 µM (active) |  |
| CCOC(=O)N/N=C\c1ccc([N+](=O)[O-])o1 | 12.6 µM (active) |  |
| O=C(C/C=N/OCc1ccc(Cl)cc1Cl)c1ccc(Cl)cc1 | 2.82 µM (active) |  |
| CCOC(=O)N1CCC(NC(=O)CS(=O)(=O)Cc2nc(-c3cccc(OC)c3)oc2C)CC1 |  | -39% |
| O=C(NC(C(=O)c1ccccc1)n1cnccc1=O)c1ccccc1 (configuration not stated) |  | 3.62% |
| CC(C)(C)CNC(CO)C12CC3CC(CC(C3)C1)C2 (configuration not stated) |  | -2.52% |
| CN1C(=O)C(CC(N)=O)N(NC(=O)c2ccc(Cl)cc2)C1=S (configuration not stated) |  | -4.34% |
| COc1ccc(C(=O)Nc2cc(Cl)ccc2OC(=O)c2ccc(OC)cc2)cc1 | 10 µM (active) |  |
| CCc1ccc(N(C(=O)c2csnn2)C(C(=O)NC(C)(C)C)c2ccncc2)cc1 (configuration not stated) | 22.4 µM (active) |  |
| CCOC(=O)C1CCN(Cc2cnc(Oc3ccc(OC)cc3)s2)CC1 |  | -7.6% |
| CCn1c(CC(=O)Nc2ccc(C)cc2)nnc1SCC(=O)NCCc1ccccc1 |  | 12.5% |
| CO[C@@H]1COC(=O)[C@H](C)NC(=O)[C@@H](C)COC(=O)CCC[C@H]1C |  | -10.3% [at 11.4 µM] |

| SMILES | AC50 | activity, negative = inhibition |
| --- | --- | --- |
| CCOC(=O)CSc1cc(C(F)(F)F)nc(-c2ccccn2)n1 | 2.24 µM (active) |  |
| CN1CCN(c2ncnc3ccc(-c4ccc5c(c4)OCO5)cc23)CC1 | 2.51 µM (active) |  |
| O=C(c1cc(C(F)(F)F)cc(C(F)(F)F)c1)N1CCC2(CC1)CN(Cc1ccccc1)C2 |  | 10.2% |
| Nc1nc2c(c(=O)[nH]1)CN(c1ccc(S(N)(=O)=O)cc1)CN2 |  | 8.8% [at 2.29 µM] |
| CCCCCOc1ccc(C(=O)NCC2(c3ccccc3)CCOCC2)cc1 | 15.8 µM (active) |  |
| CN1CCCCC1=NCCCn1cnc2c1c(=O)n(C)c(=O)n2C |  | -12.6% |
| CN(CCO)Cc1ncccc1O |  | -10% [at 2.29 µM] |
| COC(=O)c1cc(NC(=O)CC2NC3CCCCC3NC2=O)cc(C(=O)OC)c1 (configuration not stated) |  | 5.3% |
| Cc1cc(C)c(C(N)=O)c(NC(=O)Nc2ccccc2)n1 | 3.16 µM (active) |  |
| COc1ncc2nc(-c3ccc(F)cc3)c(=O)n(CCc3ccccc3)c2n1 | 0.398 µM (active) |  |
| CC(=O)Nc1ccc(OCC(O)Cn2cnc3ccccc32)cc1 (configuration not stated) |  | -3.03% |
| COCCNc1ccnc(-c2ccccc2C)n1 | 12.6 µM (active) |  |
| Cc1ccc(-c2nn3c(C)nnc3c3ccccc23)cc1S(=O)(=O)NCCN1CCOCC1 |  | -16.7% |
| O=C1C(O)=C(O)C(=O)C(O)=C1O |  | -3.27% [at 25.6 µM] |
| CC(C)(CO[C@H]1C[C@H]2CC[C@@]1(C)C2(C)C)[N+](=O)[O-] |  | -17.1% [at 11.4 µM] |
| Cc1cccc(CNc2ncncc2-c2ccccc2Cl)c1 | 3.16 µM (active) |  |
| CN(C)c1ncc2nc(-c3ccccc3)c(=O)n(C)c2n1 | 1 µM (active) |  |
| CCn1c(=O)c2c(O)cc(=O)oc2c2ccccc21 | 11.2 µM (active) |  |
| NC(N)=N[C@@H]1C(O)[C@H](N=C(N)N)[C@@H](O)C(O)[C@H]1O (some centres not stated) |  | -4.87% [at 2.29 µM] |
| CN(C)c1ccc(-c2ccc3ncnc(N4CCNCC4)c3c2)cc1 | 2.51 µM (active) |  |
| CN1CCN(c2ncc3nc(-c4cc(F)cc(F)c4)c(=O)n(C4CC4)c3n2)CC1 | 15.8 µM (active) |  |
| O=C1C2=CC[C@@H]3C(=O)N(c4ccc(F)cc4F)C(=O)[C@H]3[C@H]2[C@H](O)[C@H]2O[C@H]12 |  | -3.38% [at 11.4 µM] |
| COc1ccc(/C=C/c2ccncc2)cc1 | 1.26 µM (active) |  |
